An excerpt weighted towards active compounds, which were near 21% of everything screened.
Pf growth 48h – inhibits P. falciparum growth in the first generation, 48 h | Potency, µM (highest dose often 28.7 µM), for inactives: at the top dose activity change, negative = inhibition, usual class: inhibitors | P. falciparum luciferase growth in erythrocytes, 48 h | 5.9% of 310,000 active | AID 504832; further: potency means the concentration at half of the fitted maximal effect; on the % scale 0 is the no-effect control and ±100 the full control effect
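Parasite viability was followed by luminescence of a genomically integrated firefly luciferase. Cultures held 0.1% parasitemia at 2% hematocrit (final), incubated under 5% CO2 at 37 C.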
Cycloheximide cs – affects cycloheximide protein synthesis inhibition readout, counter-screen | cell reporter, cycloheximide protein synthesis inhibition counterscreen | max response, % | 12% of 300,000 active; in the data active means max response mostly above about 13%, no sharp cut-off; inactive means mostly below about 14%; further: read at 38.3 µM for the half of the compounds with a filed dose; 0% is about no effect
AMA1 RON2 block – AMA1-RON2 (P. falciparum) interaction inhibition | AlphaScreen AMA1-biotinylated RON2 peptide binding | Potency, µM (titrated, usually from 58.2 µM), for the others: at the highest dose activity change, negative = inhibition, usual class: inhibitors | 0.2% of 360,000 active | AID 720542;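 further: potency means the concentration at half of the fitted maximal effect; 0% = vehicle wells and -100% = peptide control; nearly all actives have a fitted effect of over 45% in size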
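AMA1 (3D7) with his tag at 25 nM final met compounds first, then biotinylated RON2 peptide at 25 nM; detection used donor plus acceptor beads, 10 µg/mL apiece, read by AlphaScreen after 30 min at room temperature.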
Shiga toxin inh – inhibitors of Shiga toxin in Vero cells. Vero cells, Shiga toxin protein synthesis inhibition reporter. inhibition, % at 38.7 µM. 9.2% of 290,000 active. AID 2315; in the data active means inhibition mostly above about 28%, no sharp cut-off; inactive means mostly below about 43%; further: 0% is about no effect
HCV inh – HCV inhibition; Huh7.5.1 HCVcc-Cre infection, luciferase reporter, 44 h; Potency, µM (highest dose often 41.8 µM), for inactives: at the highest dose activity change, negative = inhibition, usual class: inhibitors; 3.4% of 340,000 active; further: potency means the concentration at half of the fitted maximal effect; on the % scale 0 is the no-effect control and ±100 the full control effect
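Cells seeded at 1,000/well and cultured 4 h, then compounds added followed by HCVcc-Cre virus (~0.5 moi). After 44 h further culture, luciferase substrate was added, plates held 15 min at room temperature, and luminescence read for 15 sec.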
Pf growth 96h – P. falciparum growth inhibition at 96 hours | P. falciparum luciferase reporter growth, 96 h | Potency, µM (titrated, usually from 28.7 µM), for the others: top-dose activity change, negative = inhibition, hits mostly inhibitors | 6.9% of 320,000 active | AID 504834; further: potency means the concentration at half of the fitted maximal effect; on the % scale 0 is the no-effect control and ±100 the full control effect
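Readout is luminescence from an integrated firefly luciferase in P. falciparum. Red cells, 2% hematocrit and 0.05% parasitemia final, were cultured with compound through two parasite generations (96 hours) at 37 C, 5% CO2.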
* marks the source's active call; other numbers are inactive results; i = inactive; ? = inconclusive; / = no result shown; [ ] = another dose, or the depositor's remark. Unless noted, the call rests on the fitted dose curve; in most records, active means well fitted curve in the direction sought with a large enough effect; inconclusive means small, poorly fitted or top-dose-only effect, or another doubt; inactive means no such curve, though single readings can be large; an effect the other way counts as inactive or inconclusive.

SMILES | Pf growth 48h | Cycloheximide cs | AMA1 RON2 block | Shiga toxin inh | HCV inh | Pf growth 96h
Cc1ccc(C)n1-c1ccc(N2CCOCC2)cc1 | 10µM* | 22* | -25% | 71 | ? | ?
COc1ccc(Nc2nccc(NCCO)n2)cc1 | / | 41* | / | 72* | / | /
CC(=O)Nc1ccc(-n2c(C)ccc2C)cc1 | ? | 5 | -5% | -7 | 2% | -8%
O=C1C(Cl)=C(NCC2CCCO2)C(=O)N1CCc1ccccc1 (configuration not stated) | 107% | 57* | 16% | 56* | ? | 1%
CCOC(=O)C1C(=O)CC(C)(O)C(C(=O)OCC)C1c1cccc(OC(F)(F)C(F)F)c1 (configuration not stated) | 10µM* | -2 | -1% | 13 | 0% | ?
Cc1cccc(C(=O)Nc2nnc(-c3ccco3)o2)c1 | -12% | 7 | 30%[2.32 µM] | -8 | -5% | 0%
FC(F)Oc1ccc(-n2cc(-c3ccccc3)[n+]3c2CCCCC3)cc1 | 1.2µM* | 0 | -1% | 17 | -11% | ?
Cc1ccc([C@H]2C[C@@H](O)[C@H](n3cc(C4CC4)nn3)CN2C(=O)c2cccs2)cc1 | / | / | 1% | / | / | /
CCN(CC(=O)Nc1ccc(NC(C)=O)cc1)C(=O)CSCC(=O)Nc1ccc(C)cc1 | -4% | / | 19% | / | 8% | 8%
Cc1sc2nc(CN3CCCC3)nc(N3CCC(C(N)=O)CC3)c2c1C | / | -4 | 1% | 12 | ? | 9.3µM*
O=C(Nc1nc2cc3c(cc2s1)OCO3)C1=COCCO1 | 32% | 13 | -3% | 10 | ? | -12%
COc1cccc(-n2nc(-c3ccnn3-c3ccccc3)c(=O)n(C)c2=O)c1 | / | 3 | 32% | -16 | ? | 12µM*
Nc1c(-c2cccc(Cl)c2)cnc2c(-c3ccccc3)cnn12 | 196% | 45* | 70% | 64* | 4% | 257%
Cc1ccc(NC(=O)CSCC(=O)Nc2cccc3ncccc23)cc1 | ? | / | 15% | / | -18% | -19%
CCC(=O)Nc1ccc(S(=O)(=O)N2CCC(c3nc4ccccc4[nH]3)CC2)cc1 | ? | / | -1% | / | 14% | ?
CCOC(CNC(=O)C(=O)Nc1cc2c3c(c1)CCN3C(=O)CC2)OCC | 36% | 4 | 1% | -4 | ? | 59%
O=C(Nc1nnc(-c2ccco2)o1)c1ccc(Cl)cc1 | -26% | 29* | 72% | 42* | ? | 0%
CCOc1ccc(CN2CCN(Cc3cc4c(cc3Cl)OCO4)CC2CCO)cc1 (configuration not stated) | ? | -3 | -28% | -13 | -12% | ?
C[C@H](c1ccccc1)N1C[C@H](COCc2ccccc2)Oc2cc(N3CCC[C@H]3C(N)=O)ccc2S1(=O)=O | / | / | -18% | / | / | /
CC(Nc1nc(N2CCN(S(C)(=O)=O)CC2)nc2ccccc12)c1ccccc1 (configuration not stated) | 7.4µM* | -2 | -5% | -7 | -29% | ?
CCCC(=O)NCCCCNC(=O)CCC | -3% | -3 | -4% | 5 | 5% | 1%
O=C(CC1NCCNC1=O)Nc1ccccc1 (configuration not stated) | 8% | -1 | -4% | -7 | 0% | 446%
N#Cc1nc(-c2ccco2)oc1N1CCCC1 | 9% | 0 | -1% | -8 | ? | /
NS(=O)(=O)c1cccc(NC(=O)CCSc2ccccc2Cl)c1 | 79% | 61* | 12% | 68* | 11% | 110%
Cc1ccc2[nH]c3c(NCCN4CCOCC4)ncnc3c2c1 | 4.1µM* | 14* | -3% | 53* | -25% | 29%
SMILES | Pf growth 48h | Cycloheximide cs | AMA1 RON2 block | Shiga toxin inh | HCV inh | Pf growth 96h
Cc1nc(NS(=O)(=O)c2ccc(N)cc2)nc(C)c1Br | 4% | / | / | / | / | 4%
COc1cccc(O)c1CN1CCCC(C(=O)c2cccc(C(F)(F)F)c2)C1 (configuration not stated) | 2.9µM* | 8 | ? | -3 | ? | ?
O=C1CC(N2CCN(c3nc4ccccc4s3)CC2)C(=O)N1c1ccc(F)cc1 (configuration not stated) | 7% | -6 | -7% | -6 | 28% | ?
COc1ccc2[nH]c3c(c2c1)CCNC3(C)CCc1ccc(Cl)nc1 (configuration not stated) | / | -4 | -10% | 19 | -15% | ?
O=C(NCCNC(=O)c1cc(Cl)ccc1Cl)c1ccccn1 | -1% | -3 | 4% | -5 | 21% | 5%
COc1cccc(S(=O)(=O)NCc2ccc(C(=O)Nc3ccc(Cl)c(Cl)c3)cc2)c1 | / | -1 | 2% | 20 | ? | ?
CC(=O)n1cc(CO)c2ccccc21 | 13% | 2 | 8% | -4 | 12% | 1%
COc1cc(CN(C(=O)c2ccco2)C2CCS(=O)(=O)C2)cc(OC)c1OC (configuration not stated) | 6% | -7 | -1% | 0 | 12% | 87%
COc1cc(/C=N/NC(=O)c2cccnc2)ccc1OC(=O)c1ccc([N+](=O)[O-])cc1 | 16% | -3 | 11% | -5 | 2% | ?
O=C(Nc1cccc(Cl)c1)c1cccc(Oc2ccc([N+](=O)[O-])cc2Cl)c1 | ? | -3 | -14% | -9 | ? | ?
CC(=O)Nc1nc2cc3c(cc2s1)OCO3 | / | 31* | -6% | 96* | 8% | 251%
COc1ccc(C[C@H]2CN3C(=NC[C@@H]3Cc3ccc(O)cc3)N2C[C@H](C)NC(=O)c2ccc(C)c(Br)c2)cc1 | 1.5µM* | -5 | 2% | -5 | ? | 0.83µM*
O=C(O)CCc1c(C(=O)O)[nH]c2cc(Cl)cc(Cl)c12 | / | -3 | / | 4 | / | /
CC1CC1C(=O)Nc1nc(-c2cccs2)c(-c2cccs2)s1 (configuration not stated) | 4% | 19* | 26% | -41 | ? | -23%
COc1ccc(S(=O)(=O)N2CCOCC2)cc1NC(=O)COC(=O)c1ccc([N+](=O)[O-])s1 | / | / | -27% | / | 13% | /
COc1ccc(OC)c(S(=O)(=O)Oc2ccc(N)c3ccccc23)c1 | / | / | -8% | / | ? | /
CCOc1ccc(Nc2n[nH]c(=S)s2)cc1 | ? | 12 | 34% | 43 | -6% | 2.9µM*
CN1CCN(S(=O)(=O)c2ccc(NS(=O)(=O)c3ccccc3)cc2)CC1 | 8% | 15 | 1% | -1 | 7% | 44%
Cc1ccc(CN2CCN(Cc3cccc4c3OCO4)CC2CCO)cc1 (configuration not stated) | -27% | -3 | -8% | -5 | 15% | ?
CCN1CCN(Cc2ccc(NC(=O)Nc3cccs3)cc2)CC1 | 7% | 41* | -2% | 40* | -3% | -25%
CCOC(=O)/C(=C\C=C1/Sc2ccccc2N1CC)C(C)=O | ? | 5 | -28% | -10 | ? | -13%
O=C1S/C(=C\c2cccs2)C(=O)N1c1ccc(O)cc1 | 37% | 38* | 1% | 63* | -17% | 117%
CN1CCSc2ccc(C(=O)NCc3cccc(F)c3)cc21 | -22% | 13* | -2% | 17 | ? | 9.3µM*
OCCC1CN(Cc2cc3c(cc2Cl)OCO3)CCN1Cc1ccccc1 (configuration not stated) | ? | -1 | -6% | -13 | 6% | 10µM*

Screening results as filed in PubChem BioAssay.
